This excerpt belongs to a sample that is enriched for hits.
nsP2pro inh: blocks chikungunya virus nsP2 protease peptide cleavage. 1.1% of 31,000 active. Q8JUX6. Potency, µM (top dose mostly 24.9 µM), without a hit: at the top dose activity change, negative = inhibition, usual class: inhibitors. FRET peptide cleavage, nsP2pro, fluorescence 1 h. AID 1964107; further: nearly all actives have a fitted effect of over 60% in size
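Recombinant nsP2pro (150 nM) was preincubated with compound 15 min at room temperature in 10 mM Tris-HCl pH 8.0, 0.01% Tween 20. Peptide 2 FRET substrate (2.5 uM) was then added and fluorescence read after 1 h. Seven-point series, up to 25 uM.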
CHIKV nsP2 cell: cell-based CHIKV nsP2 protease inhibition, secondary; shares compounds with nsP2pro inh; cell-based CHIKV nsP2 protease reporter assay; Potency, µM (highest dose often 51.1 µM), for the others: at the top dose activity change, negative = inhibition, usual class: inhibitors; 10% of 450 active; further: nearly all actives have a fitted effect of over 70% in size
NSP2 full ctr: selectivity test for CHIKV nsP2 protease inhibitors: full-length NSP2; shares compounds with nsP2pro inh; Full-length CHIKV NSP2 protease enzymatic counterscreen; Potency, µM (highest dose often 50.7 µM), inactives show at the top dose activity change, negative = inhibition, usual class: inhibitors; 39% of 410 active; AID 1964101; further: nearly all actives have a fitted effect of over 65% in size
Furin counterscr: inhibits human furin in a CHIKV nsP2 protease selectivity counterscreen; Recombinant human furin enzymatic counterscreen, fluorogenic substrate; Potency, µM (doses to about 50.6 µM), inactives show top-dose activity change, negative = inhibition, usual class: inhibitors; shares compounds with nsP2pro inh; 6% of 410 active
nsP2 NS23 pep: selectivity test for CHIKV nsP2 protease inhibitors: endogenous NS2/3 peptide; shares compounds with nsP2pro inh; Purified CHIKV nsP2 protease, endogenous NS2/3 peptide cleavage; Potency, µM (doses to about 51 µM), for inactives: top-dose activity change, negative = inhibition, usual class: inhibitors; 34% of 410 active; further: nearly all actives have a fitted effect of over 55% in size
Papain counter: papain protease inhibition, counterscreen for nsP2pro inhibitors; Potency, µM (titrated, usually from 51 µM), inactives show top-dose activity change, negative = inhibition, actives largely listed as inhibitors; 5% of 410 active; purified papain protease activity, enzymatic inhibition; shares compounds with nsP2pro inh
nsP2pro conf qHTS: CHIKV nsP2 protease inhibition, confirmatory qHTS. shares compounds with nsP2pro inh. CHIKV nsP2 protease enzymatic activity, qHTS. Potency, µM (top dose mostly 25.5 µM), for the others: at the top dose activity change, negative = inhibition, actives largely listed as inhibitors. 43% of 410 active; further: nearly all actives have a fitted effect of over 75% in size
HCV NS3 counter: HCV NS3/4A protease inhibition, counterscreen | shares compounds with nsP2pro inh | HCV NS3/4A protease biochemical counterscreen | Potency, µM (top dose mostly 50.9 µM), usual class: inhibitors | 20% of 410 active; further: nearly all actives have a fitted effect of over 55% in size
Numbers without * were called inactive; i = inactive; ? = inconclusive; ! = not confirmed by another sample; [ ] = remark or other dose. The call rests on the fitted dose curve. On the % scale 0 is the no-effect control and ±100 the full control effect; potency means the concentration at half of the fitted maximal effect.

SMILES | nsP2pro inh | others
COc1cc2c(cc1O)C1(Cc3ccc4c(c3C1=O)OCO4)N(C)CC2 (stereo not drawn) | -18.8%
O=C(/C=C/c1ccc(Cl)cc1)Nc1cccc([S+](=O)([O-])Nc2ccccc2F)c1 | 0.6%
CC(C)(C)c1ccnc(N[C@H]2CO[C@H]3[C@@H]2OC[C@@H]3NC(=O)c2cccs2)n1 | -17.7%[39.2 µM]
CC(CCc1ccc(O)cc1)NCCc1ccc(O)c(O)c1 (stereo not drawn) | -16.3%
CCS(=O)(=O)c1ncc(Cl)c(C(=O)Nc2ccccc2)n1 | 71.8%
C=C(C(=O)O[C@H]1C/C(C)=C/CC/C(CO)=C/[C@H]2OC(=O)C(=C)[C@H]12)C(O)CO (stereo partly drawn) | 5.44µM* | CHIKV nsP2 cell=?;NSP2 full ctr=10.1µM*;Furin counterscr=-3.8%[33.5 µM];nsP2 NS23 pep=?;Papain counter=-5.4%[33.5 µM];nsP2pro conf qHTS=4.4µM*;HCV NS3 counter=i
CCCOC(=O)c1ccccc1 | -4.3%
COC(=O)C[C@H]1C(C)(C)[C@H](OC(C)=O)C2CC3=C4CC(=O)O[C@@H](c5ccoc5)[C@]4(C)CCC3[C@@]1(C)C2=O (stereo partly drawn) | -2.1%[10 µM]
COc1ccc(CNC(=O)c2nc(S(=O)(=O)Cc3ccccc3)ncc2Cl)cc1 | 6.31µM*! | CHIKV nsP2 cell=3.66µM*!;NSP2 full ctr=16.3µM*;Furin counterscr=-1.2%;nsP2 NS23 pep=8.19µM*;Papain counter=-1.6%;nsP2pro conf qHTS=5.65µM*;HCV NS3 counter=?
O=C(/C=C/c1ccc(O)c(O)c1)O[C@@H](C(=O)O)[C@@H](OC(=O)/C=C/c1ccc(O)c(O)c1)C(=O)O | 40.0%
O=C(c1cc(-n2cccn2)ccc1Cl)N1CCn2nc(CO)cc2C1 | 1.1%
c1nc(N2CCC(N3CCCC3)CC2)c2cc(-c3ccc4c(c3)OCO4)ccc2n1 | i
CC(C)C[C@H](NC(=O)[C@@H](COC(C)(C)C)NC(=O)[C@H](Cc1ccc(O)cc1)NC(=O)[C@H](CO)NC(=O)[C@H](Cc1c[nH]c2ccccc12)NC(=O)[C@H](Cc1cnc[nH]1)NC(=O)[C@@H]1CCC(=O)N1)C(=O)N[C@@H](CCCN=C(N)N)C(=O)N1CCC[C@H]1C(=O)NNC(N)=O | 52.6%[10 µM]
C/C=C(\C)C(=O)O[C@H]1CC2C(=C1C)[C@H]1OC(=O)[C@](C)(O)[C@]1(O)[C@H](OC(=O)CCC)C[C@@]2(C)OC(C)=O (stereo partly drawn) | -2.1%[10 µM]
COC(=O)/C=C/C12COC(C)(C)C1C(O)C(OC(C)=O)C1(C)C2CCC2(C)C(c3ccoc3)OC(=O)C3OC321 (stereo not drawn) | ? | CHIKV nsP2 cell=5.0%[17.6 µM];NSP2 full ctr=-7.5%[17.3 µM];Furin counterscr=-6.5%[17.3 µM];nsP2 NS23 pep=-15.5%[17.2 µM];Papain counter=5.4%[17.2 µM];nsP2pro conf qHTS=-4.4%[8.62 µM];HCV NS3 counter=i
COc1ccccc1CC(=O)N1CCC(n2nccc2NC(=O)c2ccccc2C)CC1 | i
O=C(/C=C/c1ccco1)Nc1ccc(F)cc1 | 6.31µM* | CHIKV nsP2 cell=-20.0%
COC(=O)C[C@H]1C(C)(C)[C@H](OC(=O)c2ccccc2)C2CC3=C4CC(=O)O[C@@H](c5ccoc5)[C@]4(C)CCC3[C@@]1(C)C2=O (stereo partly drawn) | -18.1%[10 µM]
CC(=O)Nc1ccc(NC(=O)c2nc(S(=O)(=O)Cc3ccc(F)cc3)ncc2Cl)cc1 | ? | CHIKV nsP2 cell=2.31µM*;NSP2 full ctr=?;Furin counterscr=1.6%;nsP2 NS23 pep=4.61µM*;Papain counter=-7.0%;nsP2pro conf qHTS=5.04µM*;HCV NS3 counter=i
O=C(C1CCCNC1)N1CCCn2cc(-c3ccccc3F)nc21 (stereo not drawn) | -3.5%
CCOC(=O)CSc1nc2ccc(NC(=O)c3ccc(Cl)cc3)cc2s1 | ? | CHIKV nsP2 cell=-7.4%
O=C(O)c1cccc(O)c1O | -20.5%
COc1ccc(-c2cc(C(=O)N3CCOC(c4ccc(F)cc4)C3)[nH]n2)cc1 (stereo not drawn) | i
CCCCOC(=O)C(=O)Nc1cccc(-c2nn[nH]n2)c1 | -1.3%
COC(=O)N(C)Cc1cccc(N2CCN(C(c3ccccc3)c3ccccc3)CC2)c1 | -7.7%
SMILES | nsP2pro inh | others
CC(=O)Nc1ccc(C(=O)N2CCC3(CC2)CN(C)CCN3C)c(C)c1 | i
CCOc1ccc(C(=O)Nc2ccc3nc(SCC(=O)N4CCCC4)sc3c2)cc1 | -11.2%
COc1ccc(C2CC(=O)c3c([nH]c(C(=O)OCc4ccccc4)c3C)C2)cc1OC (stereo not drawn) | -17.4%
Cc1cccc(C)c1OCC(=O)NC(Cc1ccccc1)C(O)CC(Cc1ccccc1)NC(=O)C(C(C)C)N1CCCNC1=O (stereo not drawn) | -1.0%
COC1=CC(=O)O[C@@H](/C=C/c2ccccc2)[C@@H]1O | -12.5%
Cc1nc(-c2ccccc2)oc1-c1ccc2ncnc(NCc3ncc[nH]3)c2c1 | i
Cc1oc2c(cc(NS(=O)(=O)c3ccc(C(C)C)cc3)c3ccccc32)c1C(=O)OCc1ccccc1 | -21.3%
CCOC(=O)c1c(NC(=O)c2nc(SCC)ncc2Cl)sc(C(C)=O)c1C | -5.0%
COC(=O)c1ccccc1NC(=O)Cn1c(CCC(=O)O)ccc1-c1cccs1 | 2.1%
CC(C)COC(=O)c1ccc(N)cc1 | -2.4%
CC(=O)Nc1ccc(NC(=O)CCC(=O)c2ccc(C)cc2)cc1 | -6.6%
COc1ccccc1N1CCN(CC[C@@](C)(C(=O)C2CCCCC2)c2ccccc2)CC1 | 2.7%
Cc1cc(C)nc(NC(=S)N2CCN(c3ccc(Cl)nn3)CC2)c1 | -9.5%
COc1cc(/C=C/C(=O)O[C@H]2C[C@@H]3C(C(=O)O)=CO[C@@H](O[C@@H]4O[C@H](CO)[C@@H](O)[C@H](O)[C@H]4O)[C@@H]3[C@H]2C)ccc1O | -3.5%[10 µM]
Fc1ccc(CN2CCC(Nc3ccc(C(F)(F)F)nn3)CC2)cc1F | -7.7%
CC(O)(C#Cc1ccc2c(c1)N(c1nc(N)ncc1Cl)CC2)c1nccs1 (stereo not drawn) | 5.01µM*! | CHIKV nsP2 cell=2.06µM*;NSP2 full ctr=7.3µM*;Furin counterscr=?;nsP2 NS23 pep=14.6µM*;Papain counter=-21.8%;nsP2pro conf qHTS=2.25µM*;HCV NS3 counter=?
CN1CCN(C(=O)[C@@H]2C[C@H](C(=O)O)CN(Cc3cccc(F)c3)C2)CC1 | 1.3%
CCOC(=O)C1CCN(C(=O)Cn2ncc3c4ccccc4n(C)c3c2=O)CC1 | -15.3%
Cc1ccc(NC(=O)N2C[C@@H]3C[C@H](C2)c2c(-c4cccs4)ccc(=O)n2C3)cc1 | -2.5%[39.2 µM]

From PubChem BioAssay
